{"source": "ChEMBL document CHEMBL1201862", "about": "“PubChem BioAssay data set” (2004)", "note": "Hit rate of the full screen: of about 400,000 compounds, about 2,100 (0.53%) were called active. Inconclusive results (about 14%) are left out. How the calls were made is not given here. Many of the other results were omitted from the sample, so actives are more common in it than they were."}
{"molecular_target": "Ataxin-2 (Homo sapiens) (UniProt Q99700)", "sequence (Q99700 whole entry)": "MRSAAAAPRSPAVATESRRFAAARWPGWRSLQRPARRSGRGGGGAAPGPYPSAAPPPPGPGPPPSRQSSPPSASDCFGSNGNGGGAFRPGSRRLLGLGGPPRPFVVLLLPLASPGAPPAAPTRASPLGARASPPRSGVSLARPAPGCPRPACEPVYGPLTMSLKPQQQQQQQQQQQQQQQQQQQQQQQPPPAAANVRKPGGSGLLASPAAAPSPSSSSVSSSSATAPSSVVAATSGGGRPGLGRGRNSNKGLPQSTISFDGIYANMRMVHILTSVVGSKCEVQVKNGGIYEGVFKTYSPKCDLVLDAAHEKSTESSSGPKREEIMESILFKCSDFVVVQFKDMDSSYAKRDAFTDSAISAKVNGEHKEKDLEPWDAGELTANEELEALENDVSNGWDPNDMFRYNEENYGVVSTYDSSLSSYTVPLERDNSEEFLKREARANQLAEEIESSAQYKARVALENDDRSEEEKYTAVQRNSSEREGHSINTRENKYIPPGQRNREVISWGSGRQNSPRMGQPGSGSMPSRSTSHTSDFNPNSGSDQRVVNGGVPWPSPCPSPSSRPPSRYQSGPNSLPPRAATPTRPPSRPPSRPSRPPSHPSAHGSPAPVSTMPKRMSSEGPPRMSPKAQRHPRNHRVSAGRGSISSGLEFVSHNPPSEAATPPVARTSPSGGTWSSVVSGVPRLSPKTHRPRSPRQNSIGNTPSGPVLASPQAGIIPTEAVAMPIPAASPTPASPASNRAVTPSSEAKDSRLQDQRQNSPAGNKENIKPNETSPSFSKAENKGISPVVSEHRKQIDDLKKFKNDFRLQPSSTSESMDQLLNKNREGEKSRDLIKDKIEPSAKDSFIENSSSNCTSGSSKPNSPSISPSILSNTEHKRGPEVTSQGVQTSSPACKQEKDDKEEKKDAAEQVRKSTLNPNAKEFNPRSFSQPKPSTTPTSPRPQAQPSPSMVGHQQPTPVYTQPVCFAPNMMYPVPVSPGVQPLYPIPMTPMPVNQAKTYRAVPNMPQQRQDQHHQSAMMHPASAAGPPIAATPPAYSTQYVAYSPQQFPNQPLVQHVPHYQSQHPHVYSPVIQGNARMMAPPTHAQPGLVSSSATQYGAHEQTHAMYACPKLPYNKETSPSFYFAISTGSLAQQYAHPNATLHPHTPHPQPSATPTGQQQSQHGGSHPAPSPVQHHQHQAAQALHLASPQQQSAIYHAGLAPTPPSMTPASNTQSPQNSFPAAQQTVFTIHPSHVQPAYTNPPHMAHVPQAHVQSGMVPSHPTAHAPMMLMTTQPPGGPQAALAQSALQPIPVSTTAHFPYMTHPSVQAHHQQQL", "assay": "qHTS for Inhibitors of ATXN expression.", "type": "functional"}
{"smiles": "CCOC(=O)Cc1c(C)c2c(O)cc(O)cc2oc1=O", "Potency": "inactive"}
{"smiles": "C=CCN1C(=O)c2cccc3c(N4CCCCC4)ccc(c23)C1=O", "Potency": "inactive"}
{"smiles": "CC1CCN(S(=O)(=O)N2CCN(C(=O)c3ccc4c(c3)OCO4)CC2)CC1", "Potency": "inactive"}
{"smiles": "O=C(Nc1ccc(N2CCOCC2)cc1)c1cccc(S(=O)(=O)N2CCCCCC2)c1", "Potency": "inactive"}
{"smiles": "CC(=O)C1CCC2C3CC=C4CC(SC(=N)N)CCC4(C)C3CCC12C", "note": "(centres undefined)", "Potency": "37.7 µM (active)"}
{"smiles": "COc1ccc(-c2cc(C(F)(F)F)n3nc(-c4ccccc4)cc3n2)cc1OC", "Potency": "inactive"}
{"smiles": "COc1ccc2c(c1)c(=O)oc1cc(O)ccc12", "Potency": "inactive"}
{"smiles": "NC1=Nc2cccc3cccc1c23", "Potency": "inactive"}
{"smiles": "COc1ccc(CCNC(=O)CCCn2c(=O)c3ccccc3n(CC(=O)Nc3ccc(C)cc3Cl)c2=O)cc1OC", "Potency": "20 µM (active)"}
{"smiles": "CN(C)S(=O)(=O)c1ccc(SCC(=O)Nc2cccc(S(=O)(=O)N3CCCC3)c2)nc1", "Potency": "inactive"}
{"smiles": "CCOC(=O)c1cc2c(=O)n3ccccc3nc2n(CCCOC)/c1=N\\C(=O)C(C)Oc1ccccc1", "note": "(centres undefined)", "Potency": "inactive"}
{"smiles": "Cc1cc(C(F)(F)F)c(C#N)c(SCC(=O)Nc2nc3cc(Br)ccc3s2)n1", "Potency": "inactive"}
{"smiles": "Cc1ccc(Cl)cc1NC(=O)c1ccccn1", "Potency": "inactive"}
{"smiles": "C/C(=N\\NC(=O)c1ccc(Br)cc1)C1C(=O)c2ccccc2C1=O", "Potency": "35.5 µM (active)"}
{"smiles": "CC(=O)Nc1nc2n(n1)C(c1ccc(F)cc1)C=C(c1ccc(Cl)cc1)N2", "note": "(centres undefined)", "Potency": "inactive"}
{"smiles": "CCn1nc(C(=O)NNC(=O)c2cc(Cl)ccc2OC)c2ccccc2c1=O", "Potency": "39.8 µM (active)"}
{"smiles": "CCOC(=O)Nc1ccc2c3c(cccc13)-c1ccccc1-2", "Potency": "inactive"}
{"smiles": "Cc1ccc(NC(=O)c2cccc(Oc3ccc([N+](=O)[O-])cc3)c2)c(C(=O)O)c1", "Potency": "inactive"}
{"smiles": "COC(=O)Cc1c(C)c2cc3c(c(C)c2oc1=O)OCN(CCc1ccc(OC)cc1)C3", "Potency": "inactive"}
{"smiles": "COc1cc(C(=O)O/N=C2/C=CC(=O)C(C)=C2C)cc(OC)c1OC", "Potency": "39.8 µM (active)"}
{"smiles": "CCCc1nnc(NC(=O)c2nc(S(=O)(=O)Cc3cccc(C)c3)ncc2Cl)s1", "Potency": "35.5 µM (active)"}
{"smiles": "CN1CCC(N(C)C(S)=NCCc2ccccc2)CC1", "Potency": "inactive"}
{"smiles": "O=C(CCCNC1=NS(=O)(=O)c2ccccc21)Nc1ccc(Cl)cc1", "Potency": "inactive"}
{"smiles": "COCCCNC(=O)c1c(N)n(-c2ccccc2)c2nc3ccccc3nc12", "Potency": "inactive"}
{"smiles": "CCOC(=O)N1CCN(C(=O)C2CCN(C(=O)c3ccccc3C)CC2)CC1", "Potency": "35.5 µM (active)"}
{"smiles": "Nc1ccc(/C=C/C(=O)c2cccs2)cc1", "Potency": "inactive"}
{"smiles": "C[C@H]1C(c2ccc(F)cc2)=NN(c2ccccc2)[C@@H]1CO", "Potency": "inactive"}
{"smiles": "Cc1ccc(Cn2c(C(=O)O)c(CNCc3ccc(OC(C)C)cc3)c3ccc(C)cc32)cc1", "Potency": "35.5 µM (active)"}
{"smiles": "COc1ccc(C2OC3=Nc4cc(C)c(C)cc4NC3=C2O)cc1", "note": "(centres undefined)", "Potency": "inactive"}
{"smiles": "O=C(COC(=O)c1ccccc1C(=O)c1ccc(Cl)c([N+](=O)[O-])c1)NC1CCCCCC1", "Potency": "35.5 µM (active)"}
{"smiles": "CC/N=C1/S/C(=C/c2ccc(-c3ccc(F)cc3)o2)C(=O)N1CC", "Potency": "inactive"}
{"smiles": "Cc1cc(/N=C/C=C2/N(C)c3ccccc3C2(C)C)n(CCC#N)n1", "Potency": "15.8 µM (active)"}
{"smiles": "Clc1ccc(-c2nc(N3CCCCC3)nc3ccccc23)cc1", "Potency": "inactive"}
{"smiles": "CCN(CC)C1=CC2=CC(=C(C#N)C#N)CCC2CC1", "note": "(centres undefined)", "Potency": "inactive"}
{"smiles": "O=C(Cc1c(F)cccc1Cl)N(Cc1ccccc1)c1ccccn1", "Potency": "inactive"}
{"smiles": "c1ccc(-c2nnc(SCC3CCCCO3)nc2-c2ccccc2)cc1", "note": "(centres undefined)", "Potency": "inactive"}
{"smiles": "CCCc1nnc(NC(=O)c2nc(S(=O)(=O)Cc3ccc(C)cc3)ncc2Cl)s1", "Potency": "39.8 µM (active)"}
{"smiles": "CCOc1ccc2nc(O)c(CN(Cc3ccco3)C(CC)c3nnnn3Cc3ccccc3)cc2c1", "note": "(centres undefined)", "Potency": "20 µM (active)"}
{"smiles": "Cc1cc(S(=O)(=O)N2CCCC2)ccc1OCC(=O)Nc1ccc(C(N)=O)cc1", "Potency": "inactive"}
{"smiles": "COc1ccc(OCC(=O)Nc2nccs2)cc1", "Potency": "inactive"}
{"smiles": "CN(C)C(=O)c1cccc(-c2cccc(-c3nc(C(=O)NCc4ccccc4)cc4c3[C@@H](CCO)N([S+]([O-])C(C)(C)C)C4)c2)c1", "note": "(some centres undefined)", "Potency": "25.1 µM (active)"}
{"smiles": "CCOC(=O)c1c(SCC(=O)Nc2nccs2)nc(C)c(C)c1C", "Potency": "inactive"}
{"smiles": "COc1ccc2nc(NN=C3C(=O)CC(C)(C)CC3=O)sc2c1", "Potency": "33.6 µM (active)"}
{"smiles": "O=C(OCC1OC(n2cc(Br)c(=O)[nH]c2=O)C(Br)C1O)c1ccccc1", "note": "(centres undefined)", "Potency": "inactive"}
{"smiles": "FC(F)(F)c1cccc(NC(S)=NCc2ccc(Cl)cc2)c1", "Potency": "inactive"}
{"smiles": "CC(=O)C1=CCC(c2ccc(Br)cc2)N(S(=O)(=O)c2ccc(C)cc2)C1", "note": "(centres undefined)", "Potency": "20 µM (active)"}
{"smiles": "Cc1cc2nc3c(O)nc(S)nc3nc2cc1NC(=O)C(F)(F)F", "Potency": "inactive"}
{"smiles": "COC(c1ccccc1)c1nnc(CCC(=O)NCCc2ccc(Cl)cc2)o1", "note": "(centres undefined)", "Potency": "inactive"}
{"smiles": "COc1ccncc1-c1ccc(C2=CC(=O)CC(C)(C)C2=O)cc1", "Potency": "35.5 µM (active)"}
{"smiles": "CN(C)CCOC1(Cc2ccc(F)cc2)CCC(C(C)(C)C)CC1", "note": "(centres undefined)", "Potency": "21.2 µM (active)"}
{"smiles": "O=C(CCN1C(=O)/C(=C\\c2ccc(F)cc2)SC1=S)Nc1ccccc1", "Potency": "inactive"}
{"smiles": "CCOC(=O)N1CCN(CC(O)COc2cc(C)cc(C)c2)CC1", "note": "(centres undefined)", "Potency": "inactive"}
{"smiles": "CC(NC(=O)c1ccc2ccccc2n1)c1ccc(S(N)(=O)=O)cc1", "note": "(centres undefined)", "Potency": "inactive"}
{"smiles": "COc1ccccc1C1CN(c2ccccc2)N=C1c1cccs1", "note": "(centres undefined)", "Potency": "inactive"}
{"smiles": "COc1ccc(-c2c(C#N)c(N)nc3c2CCC3)cc1", "Potency": "inactive"}
{"smiles": "C[C@H](NC(=O)c1[nH]cnc1C(=O)NCc1ccc(CNC(=O)OC(C)(C)C)cc1)C(=O)OCc1ccccc1", "Potency": "25.1 µM (active)"}
{"smiles": "COc1cccc2c1C(=O)c1c(O)c3c(c(O)c1C2=O)C[C@@](O)(C(=O)CO)C[C@@H]3O[C@H]1C[C@H](N)[C@@H](O)[C@H](C)O1", "Potency": "8.91 µM (active)"}
{"smiles": "Cc1cc(=O)oc2cc(O[C@@H]3O[C@H](CO)[C@H](O)[C@H](O)[C@H]3O)ccc12", "Potency": "inactive"}
{"smiles": "CC(C)N1CC(C(=O)Nc2cccc([N+](=O)[O-])c2)CC1=O", "note": "(centres undefined)", "Potency": "inactive"}
{"smiles": "O=C1OC(C(=O)Nc2ccc(Cl)c(C(F)(F)F)c2)Cc2ccccc21", "note": "(centres undefined)", "Potency": "inactive"}
{"smiles": "CCc1c(C)c(C#N)c2nc3ccccc3n2c1S", "Potency": "inactive"}
{"smiles": "COC(=O)C=C1CCC2C3CCC4=CC(=O)C(Br)CC4(C)C3C(=O)CC12C", "note": "(centres undefined)", "Potency": "31.6 µM (active)"}
{"smiles": "COc1cc(C2C=C(c3cccs3)Nc3ncnn32)cc(OC)c1OC", "note": "(centres undefined)", "Potency": "inactive"}
{"smiles": "Cc1cccc2sc(N(CCN3CCOCC3)C(=O)CCS(=O)(=O)c3ccccc3)nc12", "Potency": "39.8 µM (active)"}
{"smiles": "CC(=O)Nc1ccc(OC(F)(F)Cl)cc1", "Potency": "inactive"}
{"smiles": "CC(C)=CCc1cc([C@@H]2COc3c(ccc4c3C=CC(C)(C)O4)C2)c(O)cc1O", "Potency": "35.5 µM (active)"}
{"smiles": "CC1=C(C(=O)N(C(C)C)C(C)C)CC(CC(=O)NCc2cccc3ccccc23)C(=O)N1CCC1=CCCCC1", "note": "(centres undefined)", "Potency": "39.8 µM (active)"}
{"smiles": "Cc1cc(C)nc(SC2CC(=O)N(c3ccc(C)c(C)c3)C2=O)n1", "note": "(centres undefined)", "Potency": "inactive"}
{"smiles": "CC(=O)c1ccc(Nc2cc(C)nc3c(C)cc(C)cc23)cc1", "Potency": "29.9 µM (active)"}
{"smiles": "COc1cc(/C=C2\\C(=N)N3N=C(S(C)(=O)=O)SC3=NC2=O)ccc1OCCOc1ccccc1C", "Potency": "inactive"}
{"smiles": "COc1ccc(N2CCN(CCN3C(=O)c4ccccc4C3=O)CC2)cc1", "Potency": "inactive"}
{"smiles": "O=C(COC(=O)c1cnc(Cl)c(Cl)c1)c1ccc(F)cc1", "Potency": "inactive"}
{"smiles": "O=C1/C(=C/c2cccc(F)c2)Oc2cc(O)ccc21", "Potency": "inactive"}
{"smiles": "COc1ccc([N+](=O)[O-])cc1NC(=O)C(C)OC(=O)CN1C(=O)C2CC=CCC2C1=O", "note": "(centres undefined)", "Potency": "inactive"}
{"smiles": "Nc1c(C(=O)Nc2ccc(Br)cc2)sc2nc(-c3ccco3)ccc12", "Potency": "inactive"}
{"smiles": "C/C(=N\\NC(=O)C1CC1)c1ccc(OC(F)F)cc1", "Potency": "inactive"}
{"smiles": "Cc1c(O)ccc2c(CC(=O)N[C@@H](Cc3ccccc3)C(=O)O)cc(=O)oc12", "Potency": "inactive"}
{"smiles": "CCOc1ccccc1NC(=O)Cn1ncc2ccc([N+](=O)[O-])cc21", "Potency": "inactive"}
{"smiles": "CCOc1ccccc1Oc1c[nH]nc1-c1ccc(OCC(=O)NN)cc1O", "Potency": "inactive"}
{"smiles": "NC(=S)NN=Cc1nccc2c(N)cccc12", "Potency": "8.91 µM (active)"}
{"smiles": "CCOc1cc(Br)c(C(C)NC(=O)c2cccnc2)cc1OCC", "note": "(centres undefined)", "Potency": "inactive"}
{"smiles": "Cc1cc(C)c(C(CC(=O)c2cccs2)C(C#N)C#N)c(C)c1", "note": "(centres undefined)", "Potency": "31.6 µM (active)"}
{"smiles": "O=C1c2[nH]nc(-c3ccc(F)cc3)c2C(c2ccccc2F)N1c1ccccc1", "note": "(centres undefined)", "Potency": "22.4 µM (active)"}
{"smiles": "O=c1c2cc([N+](=O)[O-])cc([N+](=O)[O-])c2[nH]n1-c1ccccc1", "Potency": "22.4 µM (active)"}
{"smiles": "COc1ccccc1-c1c(C#N)c(N)nc2c1CCC2", "Potency": "inactive"}
{"smiles": "COc1ccccc1/N=C/c1c(C)c(C#N)c2nc3ccccc3n2c1O", "Potency": "inactive"}
{"smiles": "COc1ccccc1-c1cc(C(F)(F)F)nc(S(=O)(=O)CCCC(=O)Nc2cc(C)on2)n1", "Potency": "14.1 µM (active)"}
{"smiles": "COCc1cc(N2CCCC2)nc(-c2ccccc2)n1", "Potency": "inactive"}
{"smiles": "CC(=O)c1cccc(NC(=O)c2ccccc2-c2ccccc2C(=O)O)c1", "Potency": "inactive"}
{"smiles": "Cc1c(C(=O)NCc2ccc3c(c2)cc(C)n3C)cccc1[N+](=O)[O-]", "Potency": "inactive"}
{"smiles": "CCc1ccc(-c2cc(C(F)(F)F)n3nc(C(=O)Nc4c(C)nn(Cc5ccccc5Cl)c4C)cc3n2)s1", "Potency": "inactive"}
{"smiles": "O=C(COC(=O)COc1cccc2ccccc12)NCC(F)(F)F", "Potency": "inactive"}
{"smiles": "CCN(CC)C(=O)c1cccc(-c2csc(C(C)(O)c3ccc(OC)cc3)n2)c1", "note": "(centres undefined)", "Potency": "15.8 µM (active)"}
{"smiles": "COc1cccc(C2C3=C(O)CC(C)(C)CC3=NC(C)=C2C(=O)Nc2nc3ccccc3s2)c1OC", "note": "(centres undefined)", "Potency": "inactive"}
